Assay results as given in PubChem BioAssay (NCI).
The panel holds about 83,000 compounds, 20% with a hit somewhere; the sample as a whole holds those more often.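 How to read the values: 0–100, growth inhibition (40 = 60% inhibited); 0, no net growth; -100 to 0, cell death (-40 = 40% of starting cells died; -100 = all dead).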 Unmarked numbers belong to inactive results. Active and inactive are the calls of the source. Rule for the calls: active = growth percent below 10; inactive = the rest.

Tests used:
Test in all cases: NCI-60 one-dose screen, 48 h (100 = growth as untreated, 0 = no growth, -100 = all killed)
Settings in all cases: 10 µM
NCI-H23 lung = test system: NCI-H23 lung
NCI-H226 lung = test system: NCI-H226 lung
NCI-H322M lung = test system: NCI-H322M lung
HOP-62 NSCLC = test system: HOP-62 NSCLC
NCI-H460 lung = test system: NCI-H460 lung
HOP-92 NSCLC = test system: HOP-92 NSCLC
NCI-H522 lung = test system: NCI-H522 lung
A549/ATCC NSCLC = test system: A549/ATCC NSCLC
786-0 renal = test system: 786-0 renal
COLO 205 colon = test system: COLO 205 colon

Compound	growth (NCI-H23 lung)	growth (NCI-H226 lung) [%]	growth (NCI-H322M lung)	growth (HOP-62 NSCLC) [%]	growth (NCI-H460 lung)	growth (HOP-92 NSCLC)	growth (NCI-H522 lung)	growth (A549/ATCC NSCLC)	growth (786-0 renal)	growth (COLO 205 colon)
C/C(=N/NC(=O)c1sc(=S)n(C)c1N)c1cc2cc(Cl)ccc2o1	97.9%	102	88.1%	96.5	89%	114%	88.6%	8.04% (active)	106%	104%
COc1cc(C2c3cc4c(cc3C(O)C(CO)C2CO)OCO4)cc(OC)c1OC (stereo not given)	43.2%	40.4	-0.279% (active)	40.7	4.74% (active)	65.4%	3.32% (active)	47.4%	39.1%	-3.75% (active)
COc1ccc(-c2nnc(SCC(=O)c3ccccc3)o2)cc1	91.2%	97.5	107%	84.5	105%	89.2%	83.9%	98.1%	79.4%	107%
N#Cc1c2c([nH]c(=O)c1C(N)=O)CCCCC2	100%	100	97.6%	92.4	105%	112%	90.7%	91.3%	98.5%	102%
CCc1cc2n(n1)-c1ncc(C(=O)OC)cc1Oc1ccccc1-2	104%	99.8	108%	95.4	104%	86.2%	94.2%	91.4%	100%	116%
O=S(=O)(O)C1(O)CCCCC1	93.3%	95.4	89.5%	81.8	48%	101%	91.7%	98.9%	102%	96.1%
O=NN(CC(=O)N/N=C/C=C\c1ccccc1)CC(=O)N/N=C/C=C/c1ccccc1	112%	90.7	91.2%	69.6	99.3%	60.6%	95.5%	97.3%	110%	109%
CC1(C)CC(OCCCC[P+](c2ccccc2)(c2ccccc2)c2ccccc2)CC(C)(C)N1O	4.57% (active)	12.7	9.8% (active)	13.3	2.69% (active)	-41.4% (active)	-14.3% (active)	6.09% (active)	-12.4% (active)	-55.3% (active)
COc1ccc(-c2cc(/C=C3\C(=O)Nc4cc(Cl)ccc43)[nH]n2)cc1	54.1%	56.1	81.9%	45.4	22%	51.7%	-14.9% (active)	44%	52.1%	19.4%
